Screening results: PubChem, National Center for Advancing Translational Sciences (NCATS)
Sampled rows, rich in hits. Any-hit rate of the full collection: about 3.7%.
HTT promoter inh: HTT promoter inhibition | Potency, µM (series often up to 57.5 µM), for the others: top-dose activity change, negative = inhibition, usual class: inhibitors | HEK293 HTT promoter firefly luciferase reporter, 24 h | hit rate 0.93% among 48,000; note: potency is the fitted concentration of half-maximal effect; nearly all actives have a fitted effect of over 50% in size
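HEK293 Fluc reporter, 2,500 cells/well, 24 h pre-culture; cpds up to 57.5 uM final, 24 h 37 degrees C; Dual-Glo, 10 min RT; normalized vehicle = 0%, zero RLU = -100%.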
HTT-AS act: HTT-AS promoter activation; HEK293 HTT-AS promoter firefly luciferase reporter, 24 h; response scale: percent change from vehicle, -100% = no light; Potency, µM (highest dose often 57.5 µM), without a hit: at the top dose activity change, positive = activation, most hits filed as activators; hit rate 0.24% among 48,000; AID 1508624; note: potency is the fitted concentration of half-maximal effect; nearly all actives have a fitted effect of over 55% in size
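Quantitative HTS used concentration series of up to 57.5 uM final on HEK293 luciferase reporter cells, 24 h at 37 degrees C. Readout was Dual-Glo firefly luminescence.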
GPR32 ag: agonists of human resolvin D1 receptor DRV1 (GPR32). CHO-K1 GPR32 beta-arrestin PathHunter luminescence, 90 min; zero percent set by DMSO-only wells. O75388. hit rate 2.5% among 48,000. activation, % at 76.9 µM;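 active = activation of at least 60% and not above a set upper limit, about 1 call in 100 departs from these limits; inconclusive = activation of 40% to 60%, or above that upper limit; inactive = activation under 40%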; note: 0% is about no effect
Target sequence (O75388 whole entry, looked up): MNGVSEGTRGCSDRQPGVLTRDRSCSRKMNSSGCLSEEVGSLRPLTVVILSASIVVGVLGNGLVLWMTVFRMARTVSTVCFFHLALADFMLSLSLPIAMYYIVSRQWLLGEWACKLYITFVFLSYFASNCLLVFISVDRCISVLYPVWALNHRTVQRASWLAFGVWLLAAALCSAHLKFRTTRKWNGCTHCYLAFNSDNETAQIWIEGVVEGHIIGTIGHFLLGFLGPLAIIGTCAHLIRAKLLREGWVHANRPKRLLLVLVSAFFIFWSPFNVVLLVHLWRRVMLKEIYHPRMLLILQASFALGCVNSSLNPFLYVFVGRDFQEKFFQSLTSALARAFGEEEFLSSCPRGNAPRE
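PathHunter enzyme-fragment complementation, CHO-K1 GPR32 stable line; 2,500 cells/well, overnight attach; cpd 90 min 37 °C 5% CO2; detection reagent 1 h RT; chemiluminescence. DMSO = EC0.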
Numbers without * were called inactive; ? = inconclusive; · = no result given; [ ] = another dose, or the depositor's remark. Unless noted, calls come from the whole dose curve; as a rule, active = well fitted curve in the direction sought with a large enough effect; inconclusive = small, poorly fitted or top-dose-only effect, or another doubt; inactive = no such curve, though single readings can be large; an effect the other way counts as inactive or inconclusive.

SMILES	HTT promoter inh	HTT-AS act	GPR32 ag
CCOc1ccc(CNCCSc2nnnn2C)cc1OC	-5%	-7%	-6
COc1cc(CNc2ccc3[nH]c(=O)[nH]c3c2)ccc1OCc1ccc(F)cc1Cl	-7%	-2%	11
COc1ccccc1N1CCN(C(CNC(=O)C(=O)NCCc2ccccc2)c2cccnc2)CC1 (stereo unspecified)	7.1µM*	-57%	36
CCc1nc2nc(C)cc(Nc3cc(C)ccc3C)n2n1	-19%	-19%	10
COc1ccc(C(=O)Nc2nnc(SCc3cc(=O)n4cccc(C)c4n3)s2)cc1	17%	7%	-8
Cc1ccccc1C(=O)Nc1sc2c(c1C(=O)N1CCCCC1)CCC(C(C)(C)C)C2 (stereo unspecified)	-7%	2%	-21
CCOC(=O)c1ccc(Nc2nc3nonc3nc2Nc2cccc(C)c2C)cc1	2.2µM*	-87%	-7
CC(C)CN(CC(C)C)S(=O)(=O)c1ccc(C(=O)Nc2sc3c(c2C(N)=O)CC(C)(C)NC3(C)C)cc1	?	-32%	-13
CN(C)C(=O)[C@H](O)[C@H](Cc1ccccc1)NC(=O)c1cc2cc(Cl)ccc2[nH]1	?	-34%	·
CCOc1ccccc1CNC(=O)c1cccn1-c1nnc(N2CCCCC2)s1	-24%	-9%	5
Cc1cccc(CCNC(=O)c2ccc3c(c2)nc2n3CCCCC2)c1	12%	?	-11
Cc1ccc(NC(=O)Cn2c(=O)nc(-c3ccccc3F)c3cc(Cl)ccc32)c(Br)c1	?	-39%	4
CCc1ccc(Sc2cc(C(=O)NC(C)CC)c3ccccc3n2)cc1 (stereo unspecified)	-27%	-22%	75*
Cc1oc(-c2ccccc2F)nc1CS(=O)(=O)CC(=O)N1CCN(c2cccc(C(F)(F)F)c2)CC1	?	-55%	47
CCN(CCCNC(=O)c1cc2c(=O)[nH]c3ccc(C)cc3c2s1)Cc1ccccc1	-21%	-26%	-17
CC(C)(C)OC(=O)N1CCc2nc(N3CCN(c4ncccn4)CC3)ncc2C1	17%	-6%	62*
CCN(CC)CC(=O)Nc1c(C)cccc1C(=O)OC	0%	-10%	-12
Cc1ccc(CNC(=O)Cn2ccn(-c3ccc(F)cc3)c(=O)c2=O)cc1	4%	-7%	1
Cc1cc(F)ccc1NC(=O)c1sc2nc(-c3cccs3)ccc2c1N	-11%	-12%	67*
COc1cc(OC)c(NC(=O)CC(c2cccs2)N2Cc3ccccc3C2=O)cc1Cl (stereo unspecified)	-30%	-24%	-7
CSc1ccc(-c2nc3cccc(C)n3c2Nc2ccc(Cl)cc2)cc1	10%	-29%	-2
CC1=C(c2ccc(Cl)cc2)S(=O)(=O)N=C1N1CCC(C(=O)NCCc2ccco2)CC1	?	-17%	19
c1ccc2c(CCNc3ccc(Nc4ccncc4)cc3)c[nH]c2c1	-18%	-27%	·
COc1cccc2cc(C(=O)Nc3ccc(CC(=O)O)cc3)c(=O)oc12	0.28µM*	-90%	-14
COc1cccc(NC(=O)CSc2nccn2Cc2ccc3c(c2)OCO3)c1	8%	6%	75*
SMILES	HTT promoter inh	HTT-AS act	GPR32 ag
CC(=O)c1ccc(NC(=O)CSc2nccn2Cc2ccco2)cc1	36%	3.2µM*	-16
CC1c2ccccc2CN1NC(=O)c1ccc(Cl)c(S(N)(=O)=O)c1 (stereo unspecified)	-13%	-8%	-22
COc1ccc(CNC(=O)C2CCN(c3nnc(-n4cccc4CNc4ccc(C)cc4)s3)CC2)c(OC)c1	?	-32%	-30
NCC(=O)Nc1ccc(-n2nc(C(F)(F)F)cc2-c2ccc3c(ccc4ccccc43)c2)cc1	-14%	-25%	·
Cc1cc(C)cc(Nc2cc(C)nc3nncn23)c1	10%	-4%	3
O=C(O)C1=CO[C@@H](O[C@@H]2O[C@H](CO)[C@H](O)[C@H](O)[C@H]2O)[C@@H]2C(CO)=CC[C@H]12	16%	3%	·
Cc1c(O)cccc1C(=O)N[C@@H](CSc1ccccc1)[C@H](O)CN1C[C@H]2CCCC[C@@H]2C[C@@H]1C(=O)NC(C)(C)C	?	-44%	·
N#Cc1ccc(-c2cccs2)nc1SCC(=O)Nc1cccc(C(F)(F)F)c1	-32%	3%	82*
Oc1cccc(Nc2ncnc3sc4c(c23)CCCC4)c1	-26%	-35%	66*
O=C(CSc1cn(CCNC(=O)c2c(F)cccc2F)c2ccccc12)Nc1ccccc1F	-8%	-10%	66*
Cc1cc2[nH]c(=O)c(=O)[nH]c2cc1S(=O)(=O)N1CCN(c2cccc(C)c2C)CC1	-3%	-11%	-1
CC(C)(OCc1nn(Cc2ccccc2)c2ccccc12)C(=O)O	10%	-6%	·
O=C(NCc1ccccc1)NC1COc2ccccc2C1 (stereo unspecified)	10%	14%	-14
COc1ccc(-c2nc(C)c(CCNC(=O)C(=O)Nc3c(C)cccc3C)s2)cc1OC	1%	1%	70*
COc1ccc(OC)c(NC(=O)Cn2cnc3sc(C)c(S(=O)(=O)N4CCN(c5ccccc5OC)CC4)c3c2=O)c1	-9%	10%	1
CC(C)c1ccc(C2Sc3ccccc3NC3=C2C(=O)c2ccccc23)cc1 (stereo unspecified)	13µM*	-80%	-60
C[C@@H]1COC(Nc2ccc3ncnc(Nc4ccc(OCc5nccs5)c(Cl)c4)c3c2)=N1	?	-32%	·
CC(C)(C)C1CCc2nc(NC(=O)c3ccc([N+](=O)[O-])cc3)sc2C1 (stereo unspecified)	?	-33%	11
CN1CCN(CCCN2c3ccccc3Sc3ccc(Cl)cc32)CC1	-5%	-17%	2
O=C(CSc1nnc2[nH]c(=O)cc(-c3ccccc3)n12)Nc1cc(C(F)(F)F)ccc1Cl	36%	18µM*	-6
Cc1c(-c2cccc(NC(=O)Nc3ccccc3)c2)nc2ncccn12	10%	3%	96*
Cc1ccc(CNCc2c(C(=O)O)n(Cc3ccc(C)cc3)c3cc(C)ccc23)cc1	?	-58%	98*
COc1ccc(Nc2c(-c3cccc(O)c3)nc3cnccn23)cc1	7%	-14%	-20
CCCCCCCCCCCCOCCO	-3%	0%	14
Cc1nc2c(-c3ccc(F)cc3)c(C)nn2c(C)c1CCC(=O)NCc1ccc(Cl)cc1	-6%	-7%	18
